Source: PubChem (National Center for Advancing Translational Sciences (NCATS))
DT40 TDP1 CPT = qHTS for Inhibitors of human tyrosyl-DNA phosphodiesterase 1 (TDP1): qHTS in cells in presence of CPT; chicken DT40 Tdp1-/-;hTDP1 cells + 20 nM CPT, ATP luminescence, 48 h; Potency, µM (highest dose often 46.2 µM), for the others: at the top dose activity change, negative = growth inhibition, most hits filed as inhibitors; 420,000 compounds, 12% hits; note: potency is the fitted concentration of half-maximal effect; nearly all actives have a fitted effect of over 55% in size
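Chicken DT40 Tdp1-/- cells stably complemented with human TDP1 were seeded at 400 cells/well in medium containing 20 nM camptothecin, exposed to pin-transferred compounds, and grown at 37 °C for at least 48 hr. Viability was read as ATP luminescence.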
RORg inh = qHTS for inhibitors of ROR gamma transcriptional activity. Nuclear receptor ROR-gamma (Mus musculus), P51450. Drosophila S2 Gal4-RORgamma UAS-luciferase reporter, 20 h. Potency, µM (series often up to 53.6 µM), for inactives: at the top dose activity change, negative = inhibition, usual class: inhibitors. 310,000 compounds, 5.4% hits; note: potency is the fitted concentration of half-maximal effect; nearly all actives have a fitted effect of over 60% in size
Target sequence (P51450 whole entry, looked up, the tested form may be a part): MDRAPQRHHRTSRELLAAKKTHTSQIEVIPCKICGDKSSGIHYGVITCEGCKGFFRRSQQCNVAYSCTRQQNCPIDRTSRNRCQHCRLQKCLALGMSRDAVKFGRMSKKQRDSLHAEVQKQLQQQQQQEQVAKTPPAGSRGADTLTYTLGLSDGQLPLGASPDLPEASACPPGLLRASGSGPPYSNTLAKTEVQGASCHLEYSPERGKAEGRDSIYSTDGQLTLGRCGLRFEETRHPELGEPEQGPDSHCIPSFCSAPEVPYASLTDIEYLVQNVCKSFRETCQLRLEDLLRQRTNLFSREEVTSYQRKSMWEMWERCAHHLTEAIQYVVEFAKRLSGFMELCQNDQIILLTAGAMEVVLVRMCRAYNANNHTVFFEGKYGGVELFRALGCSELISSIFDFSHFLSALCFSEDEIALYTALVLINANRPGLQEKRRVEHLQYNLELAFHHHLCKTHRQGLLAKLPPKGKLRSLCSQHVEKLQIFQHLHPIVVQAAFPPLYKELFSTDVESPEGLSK
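Compounds are pin-transferred onto Drosophila Schneider cells expressing a copper-inducible Gal4–ROR gamma transactivation domain fusion. After 1 hr, copper sulfate is added to 700 uM final; luciferase is read 20 hr later.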
IL-1B inflam inh = qHTS for Inhibitors of Inflammasome Signaling: IL-1-beta AlphaLISA Primary Screen; 360,000 compounds, 4.7% hits; THP-1 LPS/ATP IL-1B secretion, AlphaLISA, 16 h; stronger effect = lower value; activity change, % at 57.5 µM; in the data active = activity change below about -50%; inconclusive = mostly about -30% to -49%
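Secreted IL-1B measured by AlphaLISA bead assay after 16 h compound exposure of THP-1 cells; compounds (final up to 57.5 uM) added 1 h before LPS (250 ng/mL) and ATP (1.25 mM) stimulation; lower signal means less secretion.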
Gal4-VP16 FLuc = VP16 counterscreen qHTS for inhibitors of ROR gamma transcriptional activity. AID 2546, 2010. Potency, µM (titrated, usually from 53.6 µM), for the others: at the highest dose activity, negative = inhibition, usual class: inhibitors. 310,000 compounds, 3.5% hits. Drosophila S2 Gal4-VP16 UAS-luciferase, luminescence, 20 h;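 note: Gal4-VP16 expression switched on by copper sulfate through the metallothionein promoter; potency is the fitted concentration of half-maximal effect; nearly all actives have a fitted effect of over 50% in size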
TDP1 cell noCPT = qHTS for Inhibitors of human tyrosyl-DNA phosphodiesterase 1 (TDP1): qHTS in cells in absence of CPT. Potency, µM (doses to about 46.2 µM), for the others: at the highest dose activity change, negative = growth inhibition, most hits filed as inhibitors. AID 686978, 2013. DT40 Tdp1-/- hTDP1 cells, no CPT, ATP luminescence, 48 h. 420,000 compounds, 15% hits; note: potency is the fitted concentration of half-maximal effect; nearly all actives have a fitted effect of over 55% in size
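A cellular qHTS used chicken DT40 cells lacking endogenous Tdp1 but carrying stably transfected human TDP1. Compounds were applied without camptothecin, and cell growth kinetics were judged by ATP-dependent luminescence after ≥48 hr.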
ELG1 DNA repair = qHTS screen for small molecules that inhibit ELG1-dependent DNA repair in human embryonic kidney (HEK293T) cells expressing luciferase-tagged ELG1; HEK293T ELG1-luciferase reporter, luminescence, 16 h; DNA damage induced by 5-fluorouridine; Potency, µM (titrated, usually from 46.1 µM), without a hit: at the top dose activity change, negative = inhibition, hits mostly inhibitors; 330,000 compounds, 2.3% hits; AID 504467, 2011; note: potency is the fitted concentration of half-maximal effect; nearly all actives have a fitted effect of over 55% in size
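In this reporter screen, reduction of luminescence relative to DMSO vehicle indicated activity. Compounds and 5-fluorouridine were added together to 2,000 cells per well, incubated for 16 hr at 37 °C, then developed with ONE-Glo.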
Starred values were filed as active, the others as inactive; ? = inconclusive; nt = no result given; [ ] = another dose, or the depositor's remark. Most compounds without a hit are left out; they make up all but 21% or so of the library. Unless noted, calls come from the whole dose curve; as a rule, active = well fitted curve in the direction sought with a large enough effect; inconclusive = small, poorly fitted or top-dose-only effect, or another doubt; inactive = no such curve, though single readings can be large; an effect the other way counts as inactive or inconclusive. % is set by controls: 0 for no effect and ±100 for the full control effect.

SMILES	DT40 TDP1 CPT	RORg inh	IL-1B inflam inh	Gal4-VP16 FLuc	TDP1 cell noCPT	ELG1 DNA repair
O=C(CSCc1nc2ccccc2[nH]1)N1CCN(c2ccc(F)cc2)CC1	23.1µM*	?	?	?	18.4µM*	?
CCc1ccc2oc(C(=O)N3CCN(c4ccc(OC)cc4)CC3)cc(=O)c2c1	10.9%	0.1%	-84.4*	-1.9%	?	8.6%
Cc1cc(C)n2c(NC3CCCCC3)c(-c3cccnc3)nc2n1	?	nt	-6.5	nt	16.4µM*	nt
COc1cccc(Cn2nnc(C(=O)Nc3cc(C)ccc3OC)c2N)c1	25.9µM*	-16.0%	-4.0	0.0%	-25.8%	?
CCCCNC(=O)C[C@@H]1C[C@@]2(C(=O)OCC)CCCC=C2N(CCc2ccc(OC)c(OC)c2)C1=O	1.46µM*	nt	3.8	nt	18.4µM*	nt
COc1ccc(-c2[nH]c(-c3ccc(Cl)cc3)nc2SCC(=O)NCC2CCCO2)cc1 (centres undefined)	10.3µM*	nt	nt	nt	7.31µM*	nt
Cc1c(C)c2c(OCC(=O)NC3CC3)cc3c(c2oc1=O)CCC(C)(C)O3	-28.4%	5.8%	?	-4.3%	-24.7%	-0.7%
O=C(COC(=O)COc1ccccc1)NC1CCS(=O)(=O)C1 (centres undefined)	-16.1%	nt	-13.2	nt	?	1.0%
COc1ccccc1-c1cnc(C(O)c2ccc(F)c(F)c2)[nH]1 (centres undefined)	?	nt	13.0	nt	?	nt
CN(C)CCCNC(=O)C[C@H]1C[C@H](C(=O)N2CCOCC2)[C@@]2(C)c3[nH]c4ccc(Cl)cc4c3CCN2C1=O	-20.7%	nt	-2.6	nt	-4.0%	11.8%
O=c1c(OCc2ccccc2)cccn1Cc1ccccc1	-0.8%	nt	?	nt	?	nt
COc1ncc2ncc(=O)n(CCC#N)c2n1	-7.1%	-24.4%	nt	-15.8%	-8.8%	nt
C=CC[C@H](CC(=O)N[C@H](CO)Cc1ccccc1)C(=O)N[C@H](COC(=O)[C@@H](CC=C)Cc1ccc(F)cc1)Cc1c[nH]c2ccccc12	-2.0%	nt	-9.9	nt	-10.5%	nt
COc1ccc(CC(=O)N2CCc3cc(OC)c(OC)cc3C2COc2ccc(OC)cc2)cc1 (centres undefined)	?	nt	nt	nt	16.4µM*	nt
CC(C)CCn1c(-c2nonc2N)nc2ccccc21	13µM*	10µM*	14.0	?	?	23.1µM*
Cc1cc(C)cc(SCc2noc(C(=O)NCCN(C)C)c2C(=O)NCCN(C)C)c1	?	nt	-15.6	nt	14.6µM*	nt
CSc1ccc(-c2cc3c(c4c2ccn4C)C2CCC3O2)cc1 (centres undefined)	?	nt	-2.1	nt	?	nt
Cn1c(=O)c2c(SCC(=O)N3CCc4ccccc43)nc(-c3cccc(F)c3)nc2n(C)c1=O	-7.5%	nt	nt	nt	-9.8%	nt
CCC(=O)Nc1cccc(NC(=S)NC(=O)c2ccc(C)cc2)c1	?	-11.1%	-0.1	7.0%	?	?
O=C(C1CCCN(S(=O)(=O)c2ccccc2)C1)N1CCCCCC1 (centres undefined)	-27.1%	0.1%	-0.1	-4.9%	16.4µM*	-5.7%
O=C(NCc1ccccc1)C(c1ccccc1F)n1c(=O)c(-c2cc3ccccc3[nH]2)nc2ccccc21 (centres undefined)	?	nt	67.7	nt	?	nt
CC(=O)Nc1ccc(S(=O)(=O)N(C)CC(=O)NNc2c(F)c(F)cc(F)c2F)cc1	-9.5%	nt	9.7	nt	-5.3%	2.0%
Cc1ccc(-c2ccccc2NC(=O)CS(=O)CC(=O)Nc2ccc(C)c(Cl)c2)o1 (centres undefined)	?	?	-77.4*	-14.2%	?	-14.6%
Cn1cc(-c2coc3c(C(=O)NCc4cccnc4)cccc23)cn1	?	nt	-3.9	nt	23.1µM*	nt
Cc1ccc(C)c(Cn2c3ccccc3c3cnn(CC(=O)NC4CCC(C)CC4)c(=O)c32)c1 (centres undefined)	10.3µM*	nt	nt	nt	13µM*	nt
SMILES	DT40 TDP1 CPT	RORg inh	IL-1B inflam inh	Gal4-VP16 FLuc	TDP1 cell noCPT	ELG1 DNA repair
CCOC(=O)C(NC(=O)c1ccc(Cl)cc1Cl)(Nc1ccc(C)cc1)C(F)(F)F (centres undefined)	23.1µM*	-25.0%	-20.8	15.1%	16.4µM*	7.2%
CSc1ncc(Cl)c(C(=O)Nc2ccc(S(=O)(=O)N3CCC(C)CC3)cc2)n1	23.1µM*	nt	nt	nt	23.1µM*	nt
Cc1ccc(C)c(NC(=O)CCS(=O)(=O)c2cccc3nsnc23)c1	-11.5%	nt	nt	nt	-8.1%	nt
COc1ccccc1N1CCN(C(=O)c2ccc3c(=O)n(Cc4ccco4)c(=S)[nH]c3c2)CC1	?	6.31µM*	14.2	?	?	?
CC(C)(C)C(=O)NCCCc1nc2ccccc2n1CCCOc1ccc(Cl)cc1	6.51µM*	-9.1%	-74.3*	-7.6%	8.2µM*	23.1µM*
CC(=O)N1c2ccccc2[C@H](C)[C@H]1C	5.4%	nt	12.5	nt	3.4%	27.8%
Cc1occc1C(=O)NNC(=O)CN1C(=O)NC(C)(c2ccccc2)C1=O (centres undefined)	-12.0%	nt	-8.1	nt	-6.3%	1.2%
CCN1/C(=N\N)c2cccc3cccc1c23	?	-3.6%	3.7	-6.9%	20.6µM*	11.9%
CCOc1ccc(NS(=O)(=O)c2ccc(C(=O)N3CCN(c4ncccn4)CC3)cc2)cc1	9.2µM*	-12.2%	0.0	?	8.2µM*	7.3µM*
Cc1cc2oc(=O)cc(CN3CCN(C/C=C/c4ccccc4)CC3)c2cc1O	nt	?	nt	35.5µM*	nt	?
CCc1ccccc1N(CC)C(=O)CCc1nc(-c2ccc(C)cc2)no1	23.1µM*	?	?	?	23.1µM*	1.7%
CC(C)C[C@H](NC(=O)OC(C)(C)C)c1nnc(SCc2ccccc2)o1	?	12.7%	-18.5	14.0%	23.1µM*	-12.4%
CC(C)C[C@H]1CNC(=O)C(=O)N1C[C@H]1CCCN1C[C@H](CC(C)C)N1C[C@H](Cc2ccccc2)N(CC2CCCCC2)C(=O)C1=O	-2.3%	nt	8.9	nt	3.1%	nt
